# Data published in PubChem BioAssay (EPA / NIEHS).
# Records with an inconclusive call do not appear. Calls of active or inactive are those of the source. Rule for the calls, unless noted: active = hit-call score of the fitted dose curve at least 0.9, where 1 is the maximum; inactive = score below 0.9.
# Experiments:
# [1] = CCTE_Harrill_HTTr_Viability_MCF7: CCTE's 6-hour Cell Viability Assessment for the High-Throughput Transcriptomics (HTTr) Platform, in MCF-7 cells cultured in DMEM + 10% fetal bovine serum, Harrill Lab (AID 2284010)
# In short: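 PI exclusion, high-content imaging; 8-pt dilution series, 6 h exposure; bidirectional fit vs DMSO (neg. ctrl/baseline); gain of signal = loss of membrane integrity.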
# [2] = CCTE_Harrill_HTTr_Apoptosis_MCF7: CCTE's 6-hour Apoptosis Assessment for the High-Throughput Transcriptomics (HTTr) Platform, in MCF-7 cells cultured in DMEM + 10% fetal bovine serum, Harrill Lab (AID 2284011)
# In short: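 Read-out: CellEvent Caspase 3/7 Green signal by high content imaging, gain-of-signal indicating apoptosis. MCF-7 cells, DMEM + 10% FBS, eight-point dilution series, 6 h exposure. Curves fitted bidirectionally relative to DMSO negative control.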
# [3] = CCTE_Shafer_MEA_acute_spike_number: CCTE's Neural Acute Assay for Total Number of Spikes, Shafer Lab (AID 2284008)
# In short: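 Rat cortical cultures, DIV 13/15, 37 C. 40 min baseline rec, cpd 0.03-40 uM, 40 min post-dose rec. Band-pass 300-5000 Hz, spike threshold 8x rms; % change in spike count per well, DMSO neg ctrl, loss-of-signal fit.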
# [4] = CCTE_Shafer_MEA_acute_firing_rate_mean: CCTE's Neural Acute Assay for Mean Firing Rate, Shafer Lab (AID 2284009);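 note: analyzed for loss of signal so actives lower firing rate relative to DMSO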
# In short: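 Primary rat cortical neurons on 16-electrode MEA wells were exposed on DIV 13 or 15 to compound (0.03-40 uM). Spike counts per recording time, averaged over electrodes, were compared between 40-min baseline and 40-min post-exposure recordings as percent change.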
# [5] = CCTE_Shafer_MEA_acute_burst_number: CCTE's Neural Acute Assay for Single-Electrode Bursts, Shafer Lab (AID 2284013)
# In short: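 Primary rat cortical neurons on 16-electrode MEA wells, DIV 13 or 15, exposed to compound (0.03-40 uM; ≥3 wells); 40-min recordings at 37 C before and after treatment. Burst count expressed as percent change from baseline, DMSO as negative control.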
# [6] = CCTE_Shafer_MEA_acute_per_burst_spike_number_mean: CCTE's Neural Acute Assay for Average Number of Spikes Per Burst, Shafer Lab (AID 2284015);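 note: hits are decreases in mean spikes per burst versus baseline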
# In short: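 Percent change in mean spikes per single-electrode burst is compared between a 40 min baseline and a 40 min recording with compound (0.03-40 uM). Cultures were rat cortical neurons on MEA plates at DIV 13 or 15, recorded at 37 C, with DMSO as the negative control.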
# [7] = CCTE_Shafer_MEA_acute_interburst_interval_mean: CCTE's Neural Acute Assay for Mean Interburst Interval, Shafer Lab (AID 2284016);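 note: percent change of mean interburst interval versus each well's own pre-dose baseline; curves fitted for decrease in interburst interval relative to DMSO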
# In short: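 Percent change in mean single-electrode interburst interval was calculated per well from 40 min recordings before and after compound (0.03-40 uM). Recordings were made at 37 C on rat cortical cultures at DIV 13 or 15, with spikes detected at 8x rms threshold.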
# [8] = CCTE_Shafer_MEA_acute_burst_percentage_mean: CCTE's Neural Acute Assay for Percentage of Spikes in a Burst, Shafer Lab (AID 2284017)
# In short: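 Well-level mean burst percentage from a 40-min recording after compound (0.03-40 uM) expressed as percent change from a 40-min baseline at 37C. Cultures: primary rat cortical neurons on MEA, dosed on DIV 13 or 15; fitted downward relative to DMSO.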
# [9] = CCTE_Shafer_MEA_acute_burst_percentage_std: CCTE's Neural Acute Assay for Standard Deviation of Burst Percentage, Shafer Lab (AID 2284018);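 note: fitted in the negative direction so actives lower burst percentage SD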
# In short: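 Value is percent change from baseline in the across-electrode SD of spikes-in-bursts percentage, wells with >/= 10 active electrodes. Acute 40-min exposure to 0.03-40 uM on DIV 13 or 15 rat cortical cultures, recorded at 37 C after 40-min baseline.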
# [10] = CCTE_Shafer_MEA_acute_per_network_burst_spike_number_mean: CCTE's Neural Acute Assay for Average Number of Spikes in a Network Burst, Shafer Lab (AID 2284019)
# In short: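 Percent change from baseline in mean spikes per network burst, spikes detected at 8x rms noise. Each compound at 0.03-40 uM in at least three wells of rat cortical cultures, recorded 40 min before and 40 min during exposure.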
# [11] = CCTE_Shafer_MEA_acute_per_network_burst_spike_number_std: CCTE's Neural Acute Assay for Standard Deviation of Number of Spikes in a Network Burst, Shafer Lab (AID 2284020);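 note: fitted for decrease in spike-number SD versus DMSO so actives lower it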
# In short: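 Endpoint: percent change from 40 min baseline in standard deviation of spikes per network burst, after 40 min compound exposure (0.03-40 uM, 37 C). Cortical rat neurons on MEA at DIV 13 or 15; spikes detected at 8x rms noise, 300-5000 Hz band-pass.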
# [12] = CCTE_Shafer_MEA_acute_per_network_burst_electrodes_number_mean: CCTE's Neural Acute Assay for Mean Number of Electrodes in a Network Burst, Shafer Lab (AID 2284021);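 note: curves fitted for decreases only so hits reduce electrodes per burst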
# In short: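 Readout: % change in mean electrodes active per network burst, post- vs pre-treatment, each well. Spikes detected at 8x rms noise after 300-5000 Hz band-pass; rat cortical cultures, DIV 13/15, compounds 0.03-40 uM, DMSO baseline.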
# [13] = CCTE_Shafer_MEA_acute_network_burst_percentage: CCTE's Neural Acute Assay for Percentage of Network Bursts, Shafer Lab (AID 2284022);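 note: rat primary cortical neuron networks on multiwell MEA recorded 40 min; curves fitted for loss so actives lower network burst percentage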
# In short: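 Rat cortical cultures, DIV 13/15; 20 min equilibration, 40 min baseline, compound 0.03-40 uM, 40 min recording, 37 C. Spikes: 300-5000 Hz band-pass, threshold 8x rms noise. Readout: % change in network-burst spike fraction; loss direction vs DMSO.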
# [14] = CCTE_Shafer_MEA_acute_cross_correlation_area: CCTE's Neural Acute Assay for Area of Cross Correlation, Shafer Lab (AID 2284024);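 note: rat primary cortical neuron networks on 48-well MEA at DIV 13 or 15 with 40 min exposure; area under pooled inter-electrode spike cross-correlation near zero lag as percent change from own baseline; curves fitted for loss of cross-correlation area so actives lower synchrony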
# In short: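 Rat cortical cultures, DIV 13/15, MEA; spikes detected at 8x rms noise (300-5000 Hz band-pass). Compound 0.03-40 uM, ≥3 wells each. Readout: % change in pooled inter-electrode cross-correlation area vs own baseline; DMSO negative control.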
# [15] = CCTE_Shafer_MEA_acute_cross_correlation_HWHM: CCTE's Neural Acute Assay for Cross Correlation at Half Width at Half Maximum, Shafer Lab (AID 2284026);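 note: spontaneous network firing of rat primary cortical neurons on multiwell microelectrode arrays; percent change per well from pre-dose baseline in spike cross-correlogram half width; hits are a decrease in cross-correlogram half width relative to DMSO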
# In short: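 Read-out: half width at half maximum of action-potential cross-correlogram, percent change versus pre-treatment baseline, fitted in loss direction against DMSO. Rat cortical cultures, DIV 13 or 15, dosed 0.03-40 uM, 40-min recordings at 37 C.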
# [16] = target: Estrogen receptor (Homo sapiens) (UniProt P03372); assay: CCTE_Deisenroth_AIME_96WELL_LUC_Active: CCTE's 96-well Estrogen Receptor Transactivation Assay with AIME metabolic competence (ERTA luciferase; metabolism positive), Deisenroth Lab (AID 2284023; active = hit-call score of the fitted dose curve at least 0.9, where 1 is the maximum)
# Chain of Estrogen receptor (Homo sapiens) (P03372 whole entry, looked up): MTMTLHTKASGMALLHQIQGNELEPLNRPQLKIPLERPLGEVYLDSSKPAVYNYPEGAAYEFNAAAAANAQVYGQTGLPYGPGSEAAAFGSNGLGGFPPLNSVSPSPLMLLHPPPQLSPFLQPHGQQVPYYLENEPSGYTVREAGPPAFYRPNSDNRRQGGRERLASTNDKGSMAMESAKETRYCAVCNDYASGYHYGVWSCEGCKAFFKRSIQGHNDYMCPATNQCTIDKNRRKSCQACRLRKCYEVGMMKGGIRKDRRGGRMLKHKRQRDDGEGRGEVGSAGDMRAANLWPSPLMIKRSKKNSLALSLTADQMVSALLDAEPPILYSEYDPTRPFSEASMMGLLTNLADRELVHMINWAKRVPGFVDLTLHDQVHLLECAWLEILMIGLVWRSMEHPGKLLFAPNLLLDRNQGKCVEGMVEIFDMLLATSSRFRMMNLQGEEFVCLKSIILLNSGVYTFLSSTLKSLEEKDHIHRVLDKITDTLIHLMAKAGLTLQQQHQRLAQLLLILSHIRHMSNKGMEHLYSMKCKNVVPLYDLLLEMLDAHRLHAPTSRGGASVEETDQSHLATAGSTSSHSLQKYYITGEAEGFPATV
# In short: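 Metabolism-positive mode: induced rat hepatic S9 in alginate microspheres conditions test solutions (0.002 - 200 uM, 10 points) for 2 hours. VM7Luc4E2 ER luciferase reporter cells then exposed 24 h; positive-direction fit against 17beta-estradiol, n=4 typical.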
# [17] = target: Estrogen receptor (Homo sapiens) (UniProt P03372); assay: CCTE_Deisenroth_AIME_96WELL_LUC_Inactive: CCTE's 96-well Estrogen Receptor Transactivation Assay without AIME metabolic competence (ERTA luciferase; metabolism negative), Deisenroth Lab (AID 2284025; active = hit-call score of the fitted dose curve at least 0.9, where 1 is the maximum)
# In short: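 Metabolism-negative arm: chemicals (0.002–200 uM, 10 points) incubated 2 h with alginate-water microspheres, then medium moved onto VM7Luc4E2 cells for 24 h luciferase read-out. Positive direction vs 17beta-estradiol; n≥4 experiments.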
smiles,measurement,setting,value
Cc1ccccc1O,outcome,[1],inactive
same,outcome,[2],inactive
Cc1cc(O)ccc1Cl,outcome,[1],inactive
same,outcome,[2],inactive
O=C(NC(=O)c1cc(F)c(F)cc1Cl)Nc1cc(F)ccc1N1CCC(C(=O)O)CC1,outcome,[1],inactive
same,outcome,[2],inactive
CCOCCOC(C)=O,outcome,[1],inactive
same,outcome,[2],inactive
O=NN(c1ccccc1)c1ccccc1,outcome,[1],inactive
same,outcome,[2],inactive
Cc1cccc([N+](=O)[O-])c1,outcome,[1],inactive
same,outcome,[2],inactive
Oc1ccc(Cl)cc1Cl,outcome,[1],inactive
same,outcome,[2],inactive
CCOC(=O)C(O)(c1ccc(Cl)cc1)c1ccc(Cl)cc1,outcome,[1],inactive
same,outcome,[2],inactive
CC(C)C(=O)OCC(C)(C)C(OC(=O)C(C)C)C(C)C (centres undefined),outcome,[3],inactive
same,outcome,[4],inactive
same,outcome,[5],inactive
same,outcome,[6],inactive
same,outcome,[7],inactive
same,outcome,[8],inactive
same,outcome,[9],inactive
same,outcome,[10],inactive
same,outcome,[11],inactive
same,outcome,[12],inactive
same,outcome,[13],inactive
same,outcome,[14],inactive
same,outcome,[15],inactive
O=S(=O)(O)C(F)(F)C(F)(F)C(F)(F)C(F)(F)F,outcome,[1],inactive
same,outcome,[2],inactive
Clc1ccc(C(c2ccccc2Cl)C(Cl)(Cl)Cl)cc1 (centres undefined),outcome,[1],inactive
same,outcome,[2],inactive
Cc1cccc(C)c1N,outcome,[1],inactive
same,outcome,[2],inactive
C1CC2OC2CC1C1CO1 (centres undefined),outcome,[1],inactive
same,outcome,[2],inactive
Cc1ccc(O)c(C)c1,outcome,[1],inactive
same,outcome,[2],inactive
Cc1ccccc1CO[C@@H]1C[C@@]2(C(C)C)CC[C@]1(C)O2,outcome,[1],inactive
same,outcome,[2],inactive
CCOP(=S)(OCC)SCSC(C)(C)C,outcome,[1],inactive
same,outcome,[2],inactive
CCCCCCCCOC(=O)c1ccccc1C(=O)OCCCCCCCC,outcome,[1],inactive
same,outcome,[2],inactive
same,outcome,[16],inactive
same,AC50,[17],2.22 µM (active)
O=S(=O)(O)C(F)(F)C(F)(F)C(F)(F)C(F)(F)C(F)(F)C(F)(F)F,outcome,[1],inactive
same,outcome,[2],inactive
CCCCCCOC(=O)c1ccccc1C(=O)OCCCCCC,outcome,[1],inactive
same,outcome,[2],inactive
Cc1cc(-c2ccc(N)c(C)c2)ccc1N,outcome,[1],inactive
same,outcome,[2],inactive
CN(C)CCO,outcome,[3],inactive
same,outcome,[4],inactive
same,outcome,[1],inactive
same,outcome,[2],inactive
same,outcome,[5],inactive
same,outcome,[6],inactive
same,outcome,[7],inactive
same,outcome,[8],inactive
same,outcome,[9],inactive
same,outcome,[10],inactive
same,outcome,[11],inactive
same,outcome,[12],inactive
same,outcome,[13],inactive
same,outcome,[14],inactive
same,outcome,[15],inactive
CN(C)c1nc(=O)n(C2CCCCC2)c(=O)n1C,outcome,[1],inactive
same,outcome,[2],inactive
Cc1cc2c3c(c1)C(c1ccccc1)=N[C@@H](NC(=O)c1ccncc1)C(=O)N3CC2,outcome,[1],inactive
same,outcome,[2],inactive
Sc1ccccc1,outcome,[1],inactive
same,outcome,[2],inactive
Nc1ccc(-c2ccc(N)cc2)cc1,outcome,[3],inactive
same,outcome,[4],inactive
same,outcome,[5],inactive
same,outcome,[6],inactive
same,outcome,[7],inactive
same,outcome,[8],inactive
same,outcome,[9],inactive
same,outcome,[10],inactive
same,outcome,[11],inactive
same,outcome,[12],inactive
same,outcome,[13],inactive
same,outcome,[14],inactive
same,outcome,[15],inactive
Nn1cnnc1,outcome,[1],inactive
same,outcome,[2],inactive
c1cc2ccc3cccc4ccc(c1)c2c34,outcome,[1],inactive
same,outcome,[2],inactive
same,outcome,[16],inactive
same,AC50,[17],42.1 µM (active)
CC1=C2C[C@H]3[C@@H](CC=C4C[C@@H](O)CC[C@@]43C)[C@@H]2CC[C@]12O[C@@H]1C[C@H](C)CN[C@H]1[C@H]2C,outcome,[1],inactive
same,outcome,[2],inactive
O=C(O)C(F)(F)C(F)(F)C(F)(F)C(F)(F)C(F)(F)F,outcome,[3],inactive
same,outcome,[4],inactive
same,outcome,[1],inactive
same,outcome,[2],inactive
same,outcome,[5],inactive
same,outcome,[6],inactive
same,outcome,[7],inactive
same,outcome,[8],inactive
same,outcome,[9],inactive
same,outcome,[10],inactive
same,outcome,[11],inactive
same,outcome,[12],inactive
same,outcome,[13],inactive
same,outcome,[14],inactive
same,outcome,[15],inactive
Clc1ccc(C(Cl)(Cl)Cl)cc1,outcome,[3],inactive
same,outcome,[4],inactive
same,outcome,[1],inactive
same,outcome,[2],inactive
same,outcome,[5],inactive
same,outcome,[6],inactive
same,outcome,[7],inactive
same,outcome,[8],inactive
same,outcome,[9],inactive
same,outcome,[10],inactive
same,outcome,[11],inactive
same,outcome,[12],inactive
same,outcome,[13],inactive
same,outcome,[14],inactive
same,outcome,[15],inactive
C=CC(=O)NCNC(=O)C=C,outcome,[1],inactive
same,outcome,[2],inactive
Clc1ccc(Cl)cc1,outcome,[1],inactive
same,outcome,[2],inactive
